# GPR151 ag: activators of human GPR151; Q8TDV0; PathHunter beta-arrestin GPR151 cells, luminescence; activation, % at 11.2 µM; 650,000 tested, 1% active; AID 1508602; in the data active = activation above about 4.9%;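 also: 0% = median of compound wells and 100% = cells with positive control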
# TEAD-YAP inh: TEAD-YAP interaction inhibition. HEK-TIYL cells, TEAD-Gal4/YAP UAS-luciferase luminescence. AID 1259422. 640,000 tested, 1.4% active. inhibition, % at 9.12 µM; in the data active = inhibition above about 32%;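 also: 0% = median of test compound wells and 100% = reference inhibitor wells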
# MITF primary: human MITF inhibition, primary screen | AlphaScreen MITF homodimerization, bead proximity signal | inhibition, % at 2.6 µM | 650,000 tested, 0.91% active; in the data active = inhibition above about 50%;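 also: 0% = vehicle wells with protein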
# Target sequence (O75030 whole entry, looked up): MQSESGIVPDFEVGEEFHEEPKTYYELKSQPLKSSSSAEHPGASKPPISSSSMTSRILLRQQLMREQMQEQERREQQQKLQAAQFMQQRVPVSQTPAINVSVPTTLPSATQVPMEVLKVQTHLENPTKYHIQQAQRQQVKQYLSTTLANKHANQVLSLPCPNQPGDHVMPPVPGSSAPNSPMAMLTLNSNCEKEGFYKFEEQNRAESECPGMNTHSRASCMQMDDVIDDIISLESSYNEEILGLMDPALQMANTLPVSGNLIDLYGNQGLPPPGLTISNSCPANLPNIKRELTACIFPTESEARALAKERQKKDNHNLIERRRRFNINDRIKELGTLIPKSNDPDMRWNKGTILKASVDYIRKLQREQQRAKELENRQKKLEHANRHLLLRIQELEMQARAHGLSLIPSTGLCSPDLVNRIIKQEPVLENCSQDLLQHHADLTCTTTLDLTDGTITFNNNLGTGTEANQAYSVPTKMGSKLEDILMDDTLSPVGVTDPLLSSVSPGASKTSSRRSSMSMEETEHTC
# FBW7 act: human FBW7 E3 ligase activation, primary screen | Q969H0 | AlphaScreen FBW7–phospho-cyclin E peptide binding, activator screen | normalized activity (activation), % at 26.1 µM | 650,000 tested, 0.13% active | AID 1259310; in the data active = normalized activity above about 1.9%;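 also: purified mutant Fbw7 with reduced substrate affinity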
# GPR151 confirm: confirmation of human GPR151 activators | shares compounds with GPR151 ag | GPR151 PathHunter beta-arrestin cells, luminescence, 90 min; % of EA-reagent control over plate median | activation, % at 11.2 µM | 6,700 tested, under 10 active | AID 1508609;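 active = mean percent activation across replicates above the confirmation screen cutoff of 4.91%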
# GPR119 ag: GPR119 activation, counter-screen for GPR151 activators. shares compounds with GPR151 ag. AID 1508611. 6,700 tested, 0.3% active. activation, % at 11.2 µM. GPR119 PathHunter beta-arrestin cells, luminescence, 90 min; 0 = compound-well median, 100 = enzyme-acceptor control;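 active = mean percent activation in the counterscreen above 29.09%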;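 also: counterscreen on off-target GPR119 to flag nonselective hits from the GPR151 activator screen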
# Active calls of the source: *; x = not tested or not shown. An excerpt weighted towards active compounds, which were near 3.5% of everything screened.
SMILES,GPR151 ag,TEAD-YAP inh,MITF primary,FBW7 act,GPR151 confirm,GPR119 ag
O=C(COc1ccc(Cl)cc1Cl)OCc1ccco1,6.5*,19,-7,0,0,-1
Cc1cccc(NC(=O)/C(C#N)=C\c2ccc(O)cc2)c1C,0,4,-4,1,x,x
COc1ccc(CCNc2nc(N3CCCC3)nc(N3CCCC3)n2)cc1OC,5.1*,-18,18,0,1,-8
O=C(CSc1nnc(-c2ccco2)o1)c1ccc2c(c1)OCCO2,12*,10,12,0,0,-5
Clc1ccc(CN2CCN(C3CCCC3)CC2)cc1,1,-6,45,0,x,x
COc1cc(/C=C/c2nnc3c4ccccc4ncn23)cc(OC)c1OC,8.4*,1,-2,0,1,9
O=C(NCc1ccccc1)C1CC(CCc2ccccc2)=NO1 (stereo not drawn),1,1,14,0,x,x
CC(C)[C@H](NC(=O)c1ccc(F)cc1)C(=O)OCC(=O)Nc1ccc(C#N)cc1,7.4*,-7,2,0,0,-12
COc1ccc(/C=C(\C#N)C(=O)Nc2ccccc2C(F)(F)F)cc1,3,7,4,0,x,x
O=C(NCCCc1ccccc1)C1CCN(C(=O)N2CCOc3ccc(Cl)cc32)CC1,4,8,6,0,x,x
CC(=O)c1[nH]c(C)c(C(C)=O)c1C,-1,-6,-6,0,x,x
O=[N+]([O-])c1cc(Cl)cc(/C=N/N/C(=N/c2ccccn2)c2ccccn2)c1O,-2,-49,33,-1,x,x
CCN(C(=O)c1ccc([N+](=O)[O-])cc1Cl)c1ccccc1C,8.6*,-2,8,0,-1,-9
COc1ccc(N(/C=C2\Sc3ccccc3C2=O)C(=O)c2ccco2)cc1,-5,31,5,0,x,x
CC1CCC(C(C)C)C(OC(=O)CN2C(=O)C3C4c5ccccc5C(c5ccccc54)C3C2=O)C1 (stereo not drawn),-1,19,0,0,x,x
O=C(COc1ccc(Cl)cc1)Nc1ccccn1,9.2*,49*,-20,0,1,-51
CCCOc1ccccc1C1NC(=O)NC(C)=C1C(=O)OC1CCCC(C)C1 (stereo not drawn),2,3,0,0,x,x
CCOC(=O)c1c(NC(=S)Nc2cccnc2)sc(C)c1C,5.3*,7,7,0,0,1
O=C(N/N=C/c1ccncc1)c1cc2ccccc2cc1O,5.0*,3,10,0,-2,-13
Cc1noc(C)c1-c1nc2ncnc(NC3CC3)c2[nH]1,5.5*,-14,4,0,0,-4
Cc1ccc(C2=N/C(=C\c3ccc(C)o3)C(=O)O2)cc1,-1,-6,2,0,x,x
Cc1ccc(C)n1CCN1CCN(S(=O)(=O)c2ccccc2)CC1,5.1*,5,-34,0,0,-3
Cn1c(Nc2nc3ccc(C(=O)Nc4ccccc4)cc3s2)nc2ccccc21,2,-36,4,0,x,x
O=C(NCC1CCC2(CCN(C(=O)c3ccncc3)CC2)O1)c1ccc2[nH]ccc2c1 (stereo not drawn),8.0*,5,-5,0,0,12
CCN(C(=O)C1CCCN1S(=O)(=O)c1cccc2nsnc12)c1cccc(C)c1 (stereo not drawn),8.2*,7,17,0,-1,2
SMILES,GPR151 ag,TEAD-YAP inh,MITF primary,FBW7 act,GPR151 confirm,GPR119 ag
COC(=O)c1c(NC(=O)c2ccc([N+](=O)[O-])s2)sc2c1CC(C)(C)NC2(C)C,-1,12,10,0,x,x
COc1ccc2ccc(OC)c(C3NC(=S)NC(C)=C3C(N)=O)c2c1 (stereo not drawn),0,-10,-14,0,x,x
Cc1ccc(OCC(=O)NC2CCCCC2)cc1C,-1,-18,-4,0,x,x
Nc1c(Cl)cc(Cl)cc1C(=O)OCC(=O)N1CCCC1,7.5*,-6,4,0,2,5
COc1cccc(C(=O)N2CCN(Cc3cccc4ccccc34)CC2)c1,1,1,33,0,x,x
CCCCCn1c(SCc2ccncc2)nc2cc(C(=O)NCc3cccc(Cl)c3)ccc2c1=O,5.1*,2,5,0,-1,-11
O=C(CN1C(=O)C2C3C=CC(C3)C2C1=O)N1CCN(c2ccccc2)CC1 (stereo not drawn),5.5*,-3,15,0,0,0
